# Measured values reported in PubChem BioAssay (Tox21).
# Inconclusive results are not listed. The source made the active and inactive calls. Calls follow the shape of the full dose curve.
# Assay: p53 small molecule agonists, cell-based qHTS assay with human liver microsomes: qHTS cell viability counter screen (AID 1963579); also: potency is read from the fitted curve at half-maximal effect
# Conditions: p53RE-bla HCT-116 viability, ATP luminescence, 16 h, HLM; series mostly up to 66 µM; activity change, negative = cytotoxicity: at the top concentration
# Procedure, shortened: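 Cytotoxicity counter screen: p53RE-bla, 4,000 cells/well; 5 h settle, 37 C/5% CO2; cpd + HLM 0.5 mg/mL + NADPH 0.5 mg/mL (final); 16 h, 37 C; CellTiter-Glo, 30 min RT, luminescence.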
# % is scaled to controls: 0 for no effect and ±100 for the full control effect.
# Also: nearly all actives have a fitted effect of over 45% in size.
Structure (SMILES),"activity change, negative = cytotoxicity",Potency
CC1(C)C(=O)N(Cl)C(=O)N1Br,3.76% (inactive),
CCOc1ccc(OCC)c(Cl)c1,2.91% (inactive),
c1ccc(-c2nc[nH]c2-c2ccccc2)cc1,34% [at 30.3 µM] (inactive),
CCOc1ccc2nc(S(N)(=O)=O)sc2c1,0.972% [at 30.3 µM] (inactive),
O=C1CC[C@@H](C(=O)O)N1,-6.27% [at 30.3 µM] (inactive),
CCCCC(CC)C(=O)OCCOCCOCCOCCOC(=O)C(CC)CCCC (stereo unspecified),-11.6% (inactive),
O=C(O)CNC(=O)CNC(=O)CNC(=O)CSC(=O)c1ccccc1,-6.28% [at 30.3 µM] (inactive),
CC(O)CC(C)O (stereo unspecified),3.64% (inactive),
Clc1sc(Cl)c(Cl)c1Cl,-1.07% (inactive),
C/C=C(\C)C(C)=O,9.97% (inactive),
CC1=NN(c2cccc(S(=O)(=O)O)c2)C(=O)C1,4.36% (inactive),
C=CCOC(=O)c1ccc(C(=O)OCC=C)c(C(=O)OCC=C)c1,6.99% (inactive),
Cc1ccc(N)cc1S(=O)(=O)O,-5.26% (inactive),
CC(C)(CO)[N+](=O)[O-],4.3% (inactive),
C[Si](C)(C)O[Si](O)(O)O,4.2% (inactive),
CC(Cc1ccccc1)(NC(=O)CN)c1ccccc1 (stereo unspecified),6.57% [at 30.3 µM] (inactive),
N[C@@H](CCC(=O)O)C(=O)O,-13% (inactive),
C=C(C)C1CC=C(C)C(=O)C1 (stereo unspecified),,32.2 µM (active)
CC(CO)(CO)[N+](=O)[O-],-2.69% (inactive),
NNC(=O)CP(=O)(c1ccccc1)c1ccccc1,-15.6% [at 30.3 µM] (inactive),
C=CCCC(=O)O,3.12% (inactive),

# Assay: p53 small molecule agonists, cell-based qHTS assay with rat liver microsomes: qHTS cell viability counter screen (AID 1963580)
# Conditions: p53RE-bla HCT-116 + rat microsomes, ATP viability, 16 h; series mostly up to 66 µM; activity change, negative = cytotoxicity: at the top concentration
# Procedure, shortened: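 p53RE-bla HCT-116 cells (4,000/well) rested 5 h at 37 C, then given Tox21 compounds in DMSO with rat liver microsomes (0.5 mg/mL final) plus NADPH (0.5 mg/mL final) for 16 h at 37 C. Viability read by CellTiter-Glo luminescence after 30 min at room temperature.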
row,Structure (SMILES),"activity change, negative = cytotoxicity"
1,OC[C@H]1O[C@@H]2O[C@H]3[C@H](O)[C@@H](O)[C@@H](O[C@H]4[C@H](O)[C@@H](O)[C@@H](O[C@H]5[C@H](O)[C@@H](O)[C@@H](O[C@H]6[C@H](O)[C@@H](O)[C@@H](O[C@H]7[C@H](O)[C@@H](O)[C@@H](O[C@H]8[C@H](O)[C@@H](O)[C@@H](O[C@H]9[C@H](O)[C@@H](O)[C@@H](O[C@H]1[C@H](O)[C@H]2O)O[C@@H]9CO)O[C@@H]8CO)O[C@@H]7CO)O[C@@H]6CO)O[C@@H]5CO)O[C@@H]4CO)O[C@@H]3CO,15.8% [at 30.3 µM] (inactive)
2,CCCCCCCCCCCCOC(C)=O,0.0655% (inactive)
3,S=C(S)NCCNC(=S)S,3.9% (inactive)
4,C=Cc1ccc(C(C)(C)C)cc1,0% (inactive)
5,CCN[C@H]1C[C@H](C)S(=O)(=O)c2sc(S(N)(=O)=O)cc21,2.29% [at 30.3 µM] (inactive)
6,O=c1c2ccccc2oc2ccccc12,-0.0688% (inactive)
7,Nc1ncn([C@H]2C[C@H](O)[C@@H](CO)O2)c(=O)n1,6.02% [at 30.3 µM] (inactive)
8,CC(=O)Nc1ccc(S(=O)(=O)Cl)cc1,-6.33% (inactive)
9,CC(C)(C)C(=O)CCc1ccc(Cl)cc1,1.71% (inactive)
10,CC(=O)NNC(C)=O,0.743% (inactive)
11,O=[N+]([O-])c1ccc(Cl)cc1Cl,1.87% (inactive)
12,OCC1CC=CCC1 (stereo unspecified),2.92% (inactive)
13,C=CCN(CC=C)CC=C,-0.383% (inactive)
14,O=C(Cl)c1c(Cl)cccc1Cl,3.39% (inactive)
15,NCCCN(CCO)CCO,-0.6% (inactive)
16,CC1=C(C(=O)O)N2C(=O)[C@@H](NC(=O)[C@H](N)C3=CCC=CC3)[C@H]2SC1,1.79% [at 30.3 µM] (inactive)
17,C#CC(O)C(CC)CCCC (stereo unspecified),11.9% (inactive)
18,C=C1CCC2CC1C2(C)C (stereo unspecified),-1.24% (inactive)
19,CC(C)CCOCc1ccccc1,-4.77% (inactive)
20,CC1(C)C(=O)N(Cl)C(=O)N1Br,8.07% (inactive)

row,Structure (SMILES),"activity change, negative = cytotoxicity"
1,CCOc1ccc(OCC)c(Cl)c1,-2.09% (inactive)
2,c1ccc(-c2nc[nH]c2-c2ccccc2)cc1,1.07% [at 30.3 µM] (inactive)
3,CCOc1ccc2nc(S(N)(=O)=O)sc2c1,-6.94% [at 30.3 µM] (inactive)
4,O=C1CC[C@@H](C(=O)O)N1,5.12% [at 30.3 µM] (inactive)
5,CCCCC(CC)C(=O)OCCOCCOCCOCCOC(=O)C(CC)CCCC (stereo unspecified),-2.95% (inactive)
6,O=C(O)CNC(=O)CNC(=O)CNC(=O)CSC(=O)c1ccccc1,0.0377% [at 30.3 µM] (inactive)
7,CC(O)CC(C)O (stereo unspecified),0.0153% (inactive)
8,Clc1sc(Cl)c(Cl)c1Cl,6.97% (inactive)
9,C/C=C(\C)C(C)=O,0% (inactive)
10,CC1=NN(c2cccc(S(=O)(=O)O)c2)C(=O)C1,-11.1% (inactive)
11,C=CCOC(=O)c1ccc(C(=O)OCC=C)c(C(=O)OCC=C)c1,6.58% (inactive)
12,Cc1ccc(N)cc1S(=O)(=O)O,-10.9% (inactive)
13,CC(C)(CO)[N+](=O)[O-],2.38% (inactive)
14,C[Si](C)(C)O[Si](O)(O)O,10.6% (inactive)
15,CC(Cc1ccccc1)(NC(=O)CN)c1ccccc1 (stereo unspecified),-7.36% [at 30.3 µM] (inactive)
16,N[C@@H](CCC(=O)O)C(=O)O,0.604% (inactive)
17,C=C(C)C1CC=C(C)C(=O)C1 (stereo unspecified),-5.43% (inactive)
18,CC(CO)(CO)[N+](=O)[O-],12.4% (inactive)
19,NNC(=O)CP(=O)(c1ccccc1)c1ccccc1,1.48% [at 30.3 µM] (inactive)
20,C=CCCC(=O)O,5.21% (inactive)

# Assay: p53 small molecule agonists, cell-based qHTS assay: qHTS cell viability counter screen (AID 1963581)
# Conditions: p53RE-bla HCT-116 viability, ATP luminescence, 16 h; series mostly up to 66 µM; activity change, negative = cytotoxicity: at the top concentration
# Procedure, shortened: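 In the same plates used for the p53 bla reporter, HCT-116 cells given compounds for 16 h at 37 C received CellTiter-Glo; luminescence was recorded 30 min later at room temperature.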
row,Structure (SMILES),"activity change, negative = cytotoxicity"
1,OC[C@H]1O[C@@H]2O[C@H]3[C@H](O)[C@@H](O)[C@@H](O[C@H]4[C@H](O)[C@@H](O)[C@@H](O[C@H]5[C@H](O)[C@@H](O)[C@@H](O[C@H]6[C@H](O)[C@@H](O)[C@@H](O[C@H]7[C@H](O)[C@@H](O)[C@@H](O[C@H]8[C@H](O)[C@@H](O)[C@@H](O[C@H]9[C@H](O)[C@@H](O)[C@@H](O[C@H]1[C@H](O)[C@H]2O)O[C@@H]9CO)O[C@@H]8CO)O[C@@H]7CO)O[C@@H]6CO)O[C@@H]5CO)O[C@@H]4CO)O[C@@H]3CO,14.6% [at 30.3 µM] (inactive)
2,CCCCCCCCCCCCOC(C)=O,-2.13% (inactive)
3,S=C(S)NCCNC(=S)S,6% (inactive)
4,C=Cc1ccc(C(C)(C)C)cc1,2.82% (inactive)
5,CCN[C@H]1C[C@H](C)S(=O)(=O)c2sc(S(N)(=O)=O)cc21,19.6% [at 30.3 µM] (inactive)
6,O=c1c2ccccc2oc2ccccc12,-16.3% (inactive)
7,Nc1ncn([C@H]2C[C@H](O)[C@@H](CO)O2)c(=O)n1,-0.133% [at 30.3 µM] (inactive)
8,CC(=O)Nc1ccc(S(=O)(=O)Cl)cc1,-8.25% (inactive)
9,CC(C)(C)C(=O)CCc1ccc(Cl)cc1,-1.23% (inactive)
10,CC(=O)NNC(C)=O,0% (inactive)
11,O=[N+]([O-])c1ccc(Cl)cc1Cl,0.759% (inactive)
12,OCC1CC=CCC1 (stereo unspecified),-7.34% (inactive)
13,C=CCN(CC=C)CC=C,-2.28% (inactive)
14,O=C(Cl)c1c(Cl)cccc1Cl,-0.34% (inactive)
15,NCCCN(CCO)CCO,13.1% (inactive)
16,CC1=C(C(=O)O)N2C(=O)[C@@H](NC(=O)[C@H](N)C3=CCC=CC3)[C@H]2SC1,-6.26% [at 30.3 µM] (inactive)
17,C#CC(O)C(CC)CCCC (stereo unspecified),29.3% (inactive)
18,C=C1CCC2CC1C2(C)C (stereo unspecified),5.57% (inactive)
19,CC(C)CCOCc1ccccc1,-6.24% (inactive)
20,CC1(C)C(=O)N(Cl)C(=O)N1Br,0.0319% (inactive)

row,Structure (SMILES),"activity change, negative = cytotoxicity"
1,CCOc1ccc(OCC)c(Cl)c1,2.02% (inactive)
2,c1ccc(-c2nc[nH]c2-c2ccccc2)cc1,4.29% [at 30.3 µM] (inactive)
3,CCOc1ccc2nc(S(N)(=O)=O)sc2c1,-2.17% [at 30.3 µM] (inactive)
4,O=C1CC[C@@H](C(=O)O)N1,-20% [at 30.3 µM] (inactive)
5,CCCCC(CC)C(=O)OCCOCCOCCOCCOC(=O)C(CC)CCCC (stereo unspecified),-24.9% (inactive)
6,O=C(O)CNC(=O)CNC(=O)CNC(=O)CSC(=O)c1ccccc1,-16.2% [at 30.3 µM] (inactive)
7,CC(O)CC(C)O (stereo unspecified),5.45% (inactive)
8,Clc1sc(Cl)c(Cl)c1Cl,-18.6% (inactive)
9,C/C=C(\C)C(C)=O,0.41% (inactive)
10,CC1=NN(c2cccc(S(=O)(=O)O)c2)C(=O)C1,-0.92% (inactive)
11,C=CCOC(=O)c1ccc(C(=O)OCC=C)c(C(=O)OCC=C)c1,-5.87% (inactive)
12,Cc1ccc(N)cc1S(=O)(=O)O,-2.64% (inactive)
13,CC(C)(CO)[N+](=O)[O-],-9.36% (inactive)
14,C[Si](C)(C)O[Si](O)(O)O,8.43% (inactive)
15,CC(Cc1ccccc1)(NC(=O)CN)c1ccccc1 (stereo unspecified),-3.03% [at 30.3 µM] (inactive)
16,N[C@@H](CCC(=O)O)C(=O)O,-16.5% (inactive)
17,C=C(C)C1CC=C(C)C(=O)C1 (stereo unspecified),14.3% (inactive)
18,CC(CO)(CO)[N+](=O)[O-],-2.79% (inactive)
19,NNC(=O)CP(=O)(c1ccccc1)c1ccccc1,-10.2% [at 30.3 µM] (inactive)
20,C=CCCC(=O)O,2.16% (inactive)
